Assay results from PubChem BioAssay (NCATS).
Results filed as inconclusive are left out. Calls of active or inactive are those of the source. The call rests on the fitted dose curve; in most records, active means well fitted cell-killing curve with a large enough effect; inconclusive means small, poorly fitted or top-dose-only effect; inactive means flat fitted curve, though single readings scatter.

Experiments:
[1] = MultiTox-Fluor Cytotoxicity Assay - LYMP1-003 - Live Cells (AID 962);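 further: cells exposed to compound for 16 hours at 37 °C; cytotoxic hits lower the live-cell protease signal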
Outline: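 Cells plated at 2500 per well and incubated 5 hr; compounds added and incubated 16 hr at 37 C; MultiTox-Fluor reagent added for 60 min at room temperature; fluorescence of liberated AFC measured at 405/510 nm.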

[2] = Cell Viability - LYMP1-003 - Assay at 40 hr (AID 964); further: series mostly up to about 92 µM; nearly all actives have a fitted effect of over 60% in size
Outline: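 This qHTS cytotoxicity screen treats human lymphoblastoid cells (LYMP1-003) with compounds for 40 hr and quantifies cellular ATP via luciferase luminescence.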

[3] = Cell Viability - LYMP2-009 (AID 968);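 further: series mostly up to about 92 µM; cells exposed to compound for 24 h at 37 °C; nearly all actives have a fitted effect of over 55% in size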
[4] = Cell Viability - LYMP2-011 (AID 969); further: nearly all actives have a fitted effect of over 60% in size
Outline: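 Acute toxicity is scored as a concentration-dependent drop in intracellular ATP of a human lymphoblastoid line after 24 hr treatment. Values are AC50s modeled with the Hill equation.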

[5] = Cell Viability - LYMP2-013 (AID 970);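 further: series mostly up to about 92 µM; cells exposed to compound for 24 h at 37 °C; nearly all actives have a fitted effect of over 55% in size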
Outline: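 Acute toxicity was measured in human lymphoblastoid cells (2500/well) exposed to compound titrations for 24 hr, with ATP luminescence (CellTiter-Glo) as read-out and AC50 fitted by Hill equation.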

[6] = Cell Viability - LYMP2-017 (AID 972);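 further: series mostly up to about 92 µM; cells exposed to compound for 24 hours at 37 °C; nearly all actives have a fitted effect of over 55% in size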
Outline: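 Steps: plate 2500 lymphoblastoid cells per well; incubate 5 hr at 37 C; add compound across a concentration series and incubate 24 hr at 37 C; add CellTiter-Glo and read luminescence after 30 min at room temperature; fit Hill curves for AC50.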

[7] = Cell Viability - LYMP2-019 (AID 973);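 further: cells exposed to compound for 24 h at 37 °C; nearly all actives have a fitted effect of over 55% in size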
Outline: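 Cells plated at 2500/well and allowed 5 hr at 37 C before compound addition. After 24 hr incubation, CellTiter-Glo reagent was added, plates sat 30 min at room temperature, and luminescence was recorded.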

[8] = Cell Viability - LYMP2-021 (AID 974)
Outline: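 Concentration-response cytotoxicity in a human lymphoblastoid line: 24 hr treatment at 37 C in complete culture medium, tetraoctylammonium bromide as positive control, luminescent ATP quantitation as viability measure.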

[9] = Cell Viability - LYMP2-025 (AID 976);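 further: series mostly up to about 92 µM; cells exposed to compound for 24 h at 37 °C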
Outline: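 In qHTS format, LYMP2-025 lymphoblastoid cells in complete culture medium received compound for 24 hr; ATP-based CellTiter-Glo signal gave viability, with AC50 derived by Hill equation.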

[10] = Cell Viability - LYMP2-007 (AID 979);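 further: cells exposed to compound for 24 h before reading; nearly all actives have a fitted effect of over 60% in size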
Outline: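 Acute toxicity is scored as a concentration-dependent fall in intracellular ATP in human lymphoblastoid cells treated 24 hr at 37 C, measured by luciferase luminescence; Hill-equation modelling yields AC50.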

[11] = Cell Viability - LYMP2-008 (AID 980);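 further: cells exposed to compound for 24 h at 37 °C; nearly all actives have a fitted effect of over 60% in size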
Outline: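 Acute cytotoxicity is scored as concentration-dependent loss of cellular ATP in a human lymphoblastoid line after 24 hr treatment at 37 C. ATP is quantified by luciferase luminescence.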

[12] = Cell Viability - LYMP2-010 (AID 981)
Outline: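 Acute toxicity is scored as a concentration-dependent loss of cellular ATP in human lymphoblastoid cells after 24 hr compound exposure in complete medium. Tetraoctylammonium bromide is the positive control.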

[13] = Cell Viability - LYMP2-014 (AID 983);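 further: series mostly up to about 92 µM; cells exposed to compound for 24 h at 37 °C; nearly all actives have a fitted effect of over 50% in size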
Outline: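 Decrease in intracellular ATP after 24 hr treatment at 37 C, measured by luciferase luminescence, indicated cytotoxicity. Concentration-response data were fitted with the standard Hill equation to give AC50.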

[14] = Cell Viability - LYMP2-018 (AID 985);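 further: compound exposure lasted 24 hr at 37 °C; nearly all actives have a fitted effect of over 50% in size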
Outline: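 Acute cytotoxicity is scored as a concentration-dependent drop in intracellular ATP after 24 hr exposure of the lymphoblastoid line in complete culture medium, measured by luciferase luminescence. Potency is expressed as AC50 from Hill modelling.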

[15] = Cell Viability - LYMP2-020 (AID 986)
Outline: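 Acute cytotoxicity in a human lymphoblastoid line is scored as a concentration-dependent fall in cellular ATP after 24 hr at 37 C in complete medium. The positive control is tetraoctylammonium bromide, and potency is given as Hill-fit AC50.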

[16] = Cell Viability - LYMP2-022 (AID 987); further: nearly all actives have a fitted effect of over 55% in size
Outline: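 Acute toxicity in a human lymphoblastoid line is scored as decreased intracellular ATP after 24 hr compound treatment at 37 C. ATP is measured by CellTiter-Glo luminescence; curves are fitted with the Hill equation to give AC50.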

[17] = Cell Viability - LYMP2-024 (AID 988); further: nearly all actives have a fitted effect of over 60% in size
Outline: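 Acute toxicity is measured as concentration-dependent loss of intracellular ATP in a human lymphoblastoid line treated 24 hours at 37 C. Luciferase luminescence quantifies ATP; AC50 values come from standard Hill-equation modelling.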

[18] = Cell Viability - LYMP2-026 (AID 989);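 further: cells exposed to compound for 24 h at 37 °C; nearly all actives have a fitted effect of over 50% in size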
Outline: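 Concentration-dependent loss of intracellular ATP in human lymphoblastoid cells after 24 hr at 37 C, quantified by luciferase luminescence. AC50 derived from standard Hill equation.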

[19] = Cell Viability - LYMP1-002 - Assay at 24 hr (AID 993)
Outline: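 qHTS, LYMP1-002 lymphoblastoid, 24 h cpd, 37 C, CellTiter-Glo ATP luminescence; AC50 via Hill eq.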

[20] = Cell Viability - LYMP1-002 - Assay at 40 hr (AID 994); further: nearly all actives have a fitted effect of over 60% in size
Outline: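 Viability in the human lymphoblastoid line was measured as intracellular ATP via CellTiter-Glo after 40 hr compound exposure. Tetraoctylammonium bromide served as positive control.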

Measured: Potency

Nc1ccc(S(=O)(=O)O)cc1
inactive: all assays above

CC1(C)CC(N=C=O)CC(C)(CN=C=O)C1 (stereo not given)
inactive: all assays above

Cc1ccc([N+](=O)[O-])cc1N
inactive: all assays above

Clc1cc(Cl)c(Cl)c(Cl)c1Cl
inactive: all assays above

CCCCC(CC)CN (stereo not given)
inactive: all assays above

OCCNCCO
inactive: all assays above

c1ccc2c(c1)[nH]c1ccccc12
inactive: all assays above

CCO[Si](CCCN)(OCC)OCC
inactive: all assays above

C1OCOCO1
inactive: all assays above

c1ccc2c(c1)c1cccc3ccc4cccc2c4c31
inactive: all assays above
